SKN-1 inh: inhibitors of C. elegans SKN-1 | C. elegans VP596 Pgst-4::GFP/RFP ratio, acrylamide-induced, 24 h | inhibition, % at 21.8 µM | actives 0.49% (n = 360,000) | AID 624304;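 active means interference check ratio from 0.5 to 1.5 plus GFP to RFP signal ratio inhibition reaching or exceeding a fixed threshold, cut at about 30% in these data, passing the limit was not always enough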
CRFR2-BP antag: CRF-BP/CRF-R2 complex antagonism. HEK293 CRF-R2/CRF-BP, CRF-induced calcium fluorescence. inhibition, % at 11.8 µM. actives 0.59% (n = 350,000). AID 588475;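 active means inhibition of the ligand-induced calcium signal above about 50% at the single tested concentration, limit read from the data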
H9c2 TAG inh: inhibitors of triacylglycerol accumulation; H9c2 cells, Nile Red lipid (TAG) fluorescence; cells loaded with 200 µM oleic acid; inhibition, % at 12.5 µM; actives 0.66% (n = 230,000); AID 651582;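 active means pattern-corrected inhibition of lipid staining of at least 50% with the nuclear-stain viability signal not falling by more than 50%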
H9c2 protect: myocardial damage modulation in H9c2 cells; H9c2 cardiomyocytes, H2O2 injury protection, ATPLite, 2 h; protection from H2O2 cell death, % at 20 µM; actives 0.63% (n = 360,000);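 active means compounds giving at least 50% protection of heart cells from peroxide-induced death in the single-dose screen, raw or plate-pattern-corrected value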
CRFBP-R2 agonist: agonists of human CRF-binding protein/CRF-R2 receptor complex; HEK293 CRF-R2/CRF-BP, calcium dye fluorescence (FLIPR); percent of saturating CRF peptide response; activation, % at 13.2 µM; actives 0.46% (n = 350,000); AID 588473;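 active means activation of at least 50%, plus an integration ratio under a set limit after plate pattern correction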
hiPSC survival: hiPSC single-cell survival enhancement; ATPlite luminescence; 100% = ROCK inhibitor wells, 0% = DMSO; survival enhancement, % at 20 µM; actives 0.044% (n = 360,000); AID 602274; in the data active means survival enhancement above about 18%;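 further: cells exposed to compounds for 16 hours before the ATP read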
Large screens that a line does not name were inactive. Most compounds without a hit are left out; they make up all but 2.5% or so of the library.

Cc1ccc(F)c(S(=O)(=O)NC(=O)C2(C)CCN2C(=O)C/C=C/c2ccccc2)c1 (stereo not drawn)	none (no result: CRFR2-BP antag, CRFBP-R2 agonist)
Cn1nc(-c2ccccc2)cc1NC(=O)[C@@H]1O[C@H](CO)[C@H](O)[C@H](O)[C@H]1O	none (no result: CRFR2-BP antag, CRFBP-R2 agonist)
CCN(CC(=O)Nc1c(F)cccc1F)C(=O)Cc1n[nH]c(=O)c2ccccc12	H9c2 protect 60
CCCOc1ccc2cc(-c3ccccn3)c(=O)oc2c1	SKN-1 inh 45
O=C(OCC(=O)N1CCN(c2ccccc2)CC1)c1ccc2ccccc2n1	none (no result: H9c2 TAG inh)
c1ccc(CSc2ccc(-c3ccco3)nn2)cc1	SKN-1 inh 36 (no result: H9c2 TAG inh)
CC(C)c1cccc(C(C)C)c1NC(=O)OC1CCCCC1	none (no result: CRFR2-BP antag, H9c2 TAG inh, CRFBP-R2 agonist)
CN(C)c1ccc(N=Nc2cccc(F)c2)cc1	SKN-1 inh 34 (no result: H9c2 TAG inh)
CC(C)CNC(=O)CN1c2cccc3cccc(c23)S1(=O)=O	CRFR2-BP antag 78.6 (no result: H9c2 TAG inh)
Cc1cc(/C=c2\sc3nc4ccccc4n3c2=O)c(C)n1-c1ccc(C(=O)O)cc1	none
Clc1ccc(-c2nnsc2SCc2ccccc2)cc1	SKN-1 inh 36 (no result: H9c2 TAG inh)
O=C(/C=C/c1cccs1)NC(=S)NNC(=O)c1ccccc1O	CRFBP-R2 agonist 63
FC(F)(F)c1cc(-c2ccccc2)nc(NCC2CCCO2)n1 (stereo not drawn)	none
CC(C)(C)c1nc(SCC(=O)NNC(=O)c2ccccc2)c2ccccc2n1	none (no result: H9c2 TAG inh)
O=C1/C(=C\c2ccc(Br)cc2)SC(=S)N1NS(=O)(=O)c1ccccc1	CRFR2-BP antag 58 (no result: H9c2 TAG inh)
CC1CC(C)CN(C(=O)CSc2nc(N)cc(=O)[nH]2)C1 (stereo not drawn)	none
Oc1ccc(/C=N/Nc2cc(N3CCOCC3)nc(N3CCOCC3)n2)cc1O	H9c2 protect 53 (no result: H9c2 TAG inh)
O=C(Nc1ccccc1)c1nc[nH]c1C(=O)NCCCCNC(=O)c1[nH]cnc1C(=O)Nc1ccccc1	H9c2 protect 81
COC(=O)c1ccc2nc(-c3ccc(C)cc3)c(Cc3cccc(F)c3)n2c1	SKN-1 inh 40.6 (no result: CRFR2-BP antag, H9c2 TAG inh, H9c2 protect, CRFBP-R2 agonist)
C#CCOCCOCCOCCNc1nc(N2CCN(C(=O)CCCCCCCCCCNC(=O)[C@H](CCCCN)n3cc(C[C@@H](C)CC)nn3)CC2)nc(N2CCN(C(=O)CCCCCCCCCCNC(=O)[C@H](CCCCN)n3cc(C[C@@H](C)CC)nn3)CC2)n1	H9c2 TAG inh 88, CRFBP-R2 agonist 92
CCn1c2ccccc2c2cc([N+](=O)[O-])ccc21	none
Cc1ccc(-c2cc(C(=O)N/N=C/c3ccco3)[nH]n2)cc1	none (no result: H9c2 TAG inh)
COc1ccc2c(C)cc(SCC#N)nc2c1	none (no result: H9c2 TAG inh)
Cc1ccc(C)c2sc(NC(=O)c3ccc(N4C(=O)CCC4=O)cc3)nc12	CRFBP-R2 agonist 116
O=C(Nc1ncc(Cc2ccc(Cl)cc2Cl)s1)c1ccc([N+](=O)[O-])cc1	CRFBP-R2 agonist 74.0 (no result: H9c2 TAG inh)
CCOC(=O)COc1cccc(C2NC(=O)c3ccccc3O2)c1 (stereo not drawn)	H9c2 protect 82.7
CC1(Cc2ccc3ccccc3n2)C(=O)Nc2ccc(OC(F)(F)F)cc21 (stereo not drawn)	none (no result: CRFR2-BP antag, CRFBP-R2 agonist)
CCCc1c(C(=O)N/N=C/C2CC=CCC2)nnn1-c1nonc1N (stereo not drawn)	none
COc1ccc(C(=O)Nc2ccccc2C(=O)NCc2ccco2)cc1OC	none (no result: H9c2 TAG inh)
CCOC(=O)[C@]12CCC=C1N(Cc1ccc3c(c1)OCO3)C(=O)[C@H](CC(=O)NCCCOC)C2	none (no result: CRFR2-BP antag, H9c2 TAG inh, H9c2 protect, CRFBP-R2 agonist)
NNC(=O)c1cc2ccccc2cc1O	H9c2 protect 64.8
CCOc1cc2c(cc1/C=C/c1noc(C)c1[N+](=O)[O-])OC(C)C2 (stereo not drawn)	CRFBP-R2 agonist 193 (no result: H9c2 TAG inh)
CC1(C(=O)NS(=O)(=O)c2ccc(C#N)cc2)CCN1C(=O)CC1CCCCC1 (stereo not drawn)	none (no result: CRFR2-BP antag, CRFBP-R2 agonist)
Clc1ccc(-c2nnc(-c3ccco3)o2)cc1	SKN-1 inh 74 (no result: H9c2 TAG inh)
Cc1nnc(C)n1/N=C/c1ccccc1	none (no result: H9c2 TAG inh)
CCc1nc2c(OCC3CCCCC3)cccn2c1N(C=O)Cc1ccc(OC)cc1	none (no result: CRFR2-BP antag, CRFBP-R2 agonist)
COc1ccc(/C=N/NC(=O)CSCC(=O)Nc2ccccc2)cc1	none
O=C(NC1CCCCC1)C(c1ccncc1)N(C(=O)c1csnn1)c1cccc(F)c1 (stereo not drawn)	none (no result: H9c2 TAG inh)
Fc1ccc(-c2csc(-c3ccncc3)n2)cc1	SKN-1 inh 70
CC(C)N1C/C(=C/c2cccnc2)C(=O)/C(=C/c2cccnc2)C1	none (no result: H9c2 TAG inh)
Fc1ccccc1CSc1ccc(-c2ccco2)nn1	SKN-1 inh 39
CC(C)(C)NC(=O)C(c1ccc(C(F)(F)F)cc1)n1c(=O)c(-c2cc3ccccc3[nH]2)nc2ccccc21 (stereo not drawn)	none (no result: CRFR2-BP antag, H9c2 TAG inh, H9c2 protect, CRFBP-R2 agonist, hiPSC survival)
Cc1ccc(-c2cc(C(=O)N/N=C/c3cccnc3)c3ccccc3n2)cc1C	none
Cc1ccc(N2C(=O)c3sc4nnc(C)c(=O)n4c3C2=O)cc1	CRFR2-BP antag 52 (no result: H9c2 TAG inh)
CC1(C)CC(=O)c2cnc3c(C#N)cnn3c2C1	none
CC1CCN(CCCNC(=O)c2coc3nc4ccccc4nc23)CC1	none (no result: H9c2 TAG inh)
COc1cccc(/C=N/NC(=O)CCc2c(C)n[nH]c2C)c1O	none
CCc1ccc(C2=CC(c3cc(Br)ccc3F)n3ncnc3N2)cc1 (stereo not drawn)	CRFBP-R2 agonist 54 (no result: H9c2 TAG inh)
COc1cc([N+](=O)[O-])cc(/C=N/NC(=O)C(C)Nc2ccccc2C)c1O (stereo not drawn)	H9c2 protect 63.2 (no result: H9c2 TAG inh)
CC(=O)Nc1ccc(-c2ccnc3c2CC(C)(C(=O)NCC2CC2)O3)cc1 (stereo not drawn)	none (no result: CRFR2-BP antag, CRFBP-R2 agonist)
Oc1cccc(/C=N/Nc2cc(N3CCOCC3)nc(N3CCOCC3)n2)c1	none
Cc1c(NC(=O)NC(=O)c2ccc(F)cc2)c(=O)n(-c2ccccc2)n1C	none (no result: H9c2 TAG inh)
CC(=O)Nc1ccc(C=NNc2ccc([N+](=O)[O-])cc2S(=O)(=O)Nc2ccccc2C(=O)O)cc1	none
COc1ccc(C(=O)/C=C/c2ccc(N(C)C)cc2)c(OC)c1	CRFBP-R2 agonist 102.6
N#C/C(=N\Nc1ccc(Cl)cc1)C(N)=S	SKN-1 inh 39
O=C(C1=NN(c2ccccc2)C2C(=O)N(c3ccccc3Cl)C(=O)C12)c1ccccc1 (stereo not drawn)	CRFBP-R2 agonist 135 (no result: H9c2 TAG inh)
O=C1C2C(C(=O)N1Cc1cccnc1)C1C=CC2C12CC2 (stereo not drawn)	SKN-1 inh 40.5
O=C(/C=C/c1ccco1)Nc1nc(-c2ccccn2)cs1	H9c2 protect 50
O=C(Nc1ccnn1C1CCN(C2CCC2)CC1)c1ccccc1	none
O=C1c2ccccc2C(=O)N1C1C(=O)N2CCSC12C(=O)OCc1ccccc1 (stereo not drawn)	none
Cc1cc2ccccc2n1CCNC(=O)C1CC1	SKN-1 inh 46.6
O=[N+]([O-])c1ccc(O)c(-c2cc(C(F)(F)F)nc(-c3ccccc3)n2)c1	CRFR2-BP antag 59, CRFBP-R2 agonist 62 (no result: H9c2 TAG inh)
Cc1ccc(SCCNC(=O)CN2C(=O)c3ccccc3S2(=O)=O)cc1	SKN-1 inh 36.9
CCc1cc(Cn2nc(-c3ccccc3)cc2C(=O)NCc2cccc(Br)c2)on1	none
COc1ccccc1NC(=O)CSc1nnc(CNC(=O)c2ccco2)o1	CRFR2-BP antag 66.1
CCC(C)NC(=O)Cn1cnc2sc(C)c(S(=O)(=O)N3CCN(c4ccccc4OC)CC3)c2c1=O (stereo not drawn)	none (no result: H9c2 TAG inh)
Cc1ccc(-c2[nH]ncc2/C=C(\C#N)C(=O)NC2CCCCC2)cc1	SKN-1 inh 59

Screening data as filed in PubChem.
